Assay results: PubChem BioAssay (NCI)
Compounds without any hit were thinned out: in the full panel of roughly 83,000, 20% have a hit.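 Growth was measured after 48 h exposure to one concentration of compound in 96-well plates. Values under 10 count as active.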 Unmarked numbers belong to inactive results. The source made the active and inactive calls.

These molecules were tested on MDA-MB-468 breast (assay: NCI-60 one-dose screen, 48 h (100 = growth as untreated, 0 = no growth, -100 = all killed)). Conditions: 10 µM unless noted.

Structure (SMILES) | growth
Cc1ccccc1C1N=C2Oc3ccccc3C=C2C(=O)N1 (stereo not given) | 21.8%
C=C1C(=O)O[C@@H]2/C=C(/C)C3=CC(=O)[C@@](C)(C[C@H](OC(=O)/C(C)=C\C)[C@@H]12)O3 | -43.6% (active)
O=[N+]([O-])c1cccc(/C=C/c2ccc3ccccc3n2)c1 | 71.2%
O=[N+]([O-])c1ccc(N/N=C\c2ccccc2[N+](=O)[O-])nc1 | 114%
CCN(CC)c1ccc(C2=NN(C(C)=O)C(c3cc(OC)c(OC)c(OC)c3)C2)cc1 (stereo not given) | 17%
CC1OC(O[C@@H]2[C@H](O)C(CO)OC(O[C@H]3COC(O[C@H]4CC[C@]5(C)[C@H]6CC[C@]78OC[C@@]9(CCC(C)(C)C[C@H]97)[C@H](O)C[C@@]8(C)[C@]6(C)CC[C@H]5C4(C)C)[C@@H](OC4OC(CO)[C@@H](O)[C@@H](O)[C@@H]4O)[C@@H]3O)[C@H]2OC2OC[C@@H](O)[C@@H](O)[C@@H]2O)[C@@H](O)[C@@H](O)[C@H]1O (stereo not given in full) | -39.3% (active)
COc1cc(/C=C/c2cc(/C=C/c3ccc(O)c(OC)c3)n(-c3ccccc3)c(=O)n2)ccc1O | 63%
Cn1cnc([N+](=O)[O-])c1/C=C1\Oc2ccc(Cl)cc2C1=O | 79.8%
C=C(C)[C@@H]1CC[C@]2(c3nnc(-c4ccncc4)o3)CC[C@]3(C)[C@H](CC[C@@H]4[C@@]5(C)CCC(=O)NC(C)(C)[C@@H]5CC[C@]43C)[C@@H]12 | 92.7%
O=C1Nc2cc(Cl)ccc2Oc2cc(Oc3ccccc3)ccc21 | 1.71% (active)
